Source: PubChem
TDP43 rescue – rescues yeast growth from TDP-43 toxicity | Potency, µM (doses to about 46.1 µM), hits mostly activators | actives 1.8% (n = 410,000) | TDP-43 expressing yeast growth rescue, BacTiter-Glo, 24 h | AID 652104; also: nearly all actives have a fitted effect of over 50% in size
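In this qHTS, compounds that restore growth of yeast expressing TDP-43 appear as activators. Cells (OD600=0.02, galactose medium, raffinose-pregrown) are incubated with compound 24 hr at 30 deg C and growth is quantified by BacTiter-Glo.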
MBNL1 CUG block – inhibitors of human MBNL1 binding to CUG repeat RNA; Q9NR56; TR-FRET MBNL1-His/biotin-(CUG)12 binding, 665/545 ratio; Potency, µM (titrated, usually from 57.5 µM), hits mostly inhibitors; actives 0.036% (n = 280,000); AID 2675; active = well fitted inhibition curve with a large enough effect in the signal ratio, with a control signal flat, not every such curve was filed as active; inconclusive = small, poorly fitted or top-dose-only effect, or effect the other way, or a change in a side signal; inactive = no such curve, though single readings can be large or run the other way; the % refers to the signal ratio
Target sequence (Q9NR56 whole entry, looked up): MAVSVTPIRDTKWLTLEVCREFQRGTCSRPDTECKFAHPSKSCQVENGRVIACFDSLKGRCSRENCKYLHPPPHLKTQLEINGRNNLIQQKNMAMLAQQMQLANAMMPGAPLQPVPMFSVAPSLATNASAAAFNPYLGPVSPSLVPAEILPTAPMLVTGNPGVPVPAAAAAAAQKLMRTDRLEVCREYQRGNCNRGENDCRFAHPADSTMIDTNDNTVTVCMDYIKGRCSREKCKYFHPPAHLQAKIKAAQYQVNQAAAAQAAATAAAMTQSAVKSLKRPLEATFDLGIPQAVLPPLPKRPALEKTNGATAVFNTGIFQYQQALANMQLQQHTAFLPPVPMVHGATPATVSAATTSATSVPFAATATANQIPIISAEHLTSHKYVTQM
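Compounds (final 92 nM to 58 uM) are added to His-tagged MBNL1 and biotin-(CUG)12, then terbium anti-His antibody and streptavidin-XL665 (5 nM final). After 60 min at room temperature, the 665/545 nm ratio is read.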
Abeta rescue – compounds reversing amyloid beta toxicity in yeast. yeast expressing A-beta42, growth rescue, OD600, 48 h; response scale: 0% DMSO, 100% iron-clioquinol control. Potency, µM (top dose mostly 46.1 µM), actives largely listed as activators. actives 0.063% (n = 410,000). AID 1347071; also: nearly all actives have a fitted effect of over 55% in size
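Growth rescue measured by 600 nm absorbance after 48 h yeast culture at 30 C with compound. Values normalized between DMSO and an equimolar ferric chloride plus clioquinol control.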
FUS suppressor – FUS proteinopathy suppression in yeast; S. cerevisiae FUS-expressing, growth rescue, OD600, 24 h; Potency, µM (titrated, usually from 76.6 µM), usual class: activators; actives 0.24% (n = 390,000); also: nearly all actives have a fitted effect of over 55% in size
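Yeast FUS proteinopathy model; galactose-induced FUS (2%), starting OD 0.005. Cpds in dilution series, 24hr, 30C, 99% humidity. Abs 600 nm growth. Pos ctrl CP55940 (top 92uM final); neg ctrl DMSO.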
aSyn yeast inh – alpha-synuclein toxicity inhibition in yeast. Yeast expressing alpha-synuclein, growth rescue, BacTiter-Glo, 24 h. Potency, µM (top dose mostly 46.1 µM), hits mostly activators. actives 0.14% (n = 370,000); also: nearly all actives have a fitted effect of over 65% in size
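Screening used galactose-induced yeast with toxic alpha-synuclein levels, exposed to compound for 24 hr at 30 deg C. Cell growth, read with BacTiter-Glo luminescence, gave the measured signal.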
GRP78 ERSR act – ER stress response induction in glioma | actives 0.02% (n = 420,000) | Potency, µM, most hits filed as activators | AID 602332 | U87-MG GRP78 promoter luciferase reporter, 16 h; also: series mostly up to about 76 µM; nearly all actives have a fitted effect of over 35% in size
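Stably transfected U87-MG human glioma cells carrying a GRP78-based luminescent sensor were seeded at 1000 cells/well, pin-dosed with compounds and incubated 16 h. Luciferase reagent was then added, and end-point luminescence was read after 10 min at room temperature.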
Numbers stand for hits; - = inactive; ? = inconclusive; . = no result shown; [ ] = another dose, or the depositor's remark. The list is not random: actives were taken first. Their share in the collection is about 2%. Unless noted, calls follow the shape of the dose curve; as a rule, active = well fitted curve in the direction sought with a large enough effect; inconclusive = small, poorly fitted or top-dose-only effect, or another doubt; inactive = no such curve, though single readings can be large; an effect the other way counts as inactive or inconclusive.

SMILES	TDP43 rescue	MBNL1 CUG block	Abeta rescue	FUS suppressor	aSyn yeast inh	GRP78 ERSR act
COc1ccc(OC)c2c1C(=O)c1ccccc1C2=O	25.1µM	?	-	-	-	-
Cc1cc2c([nH]c3ccccc32)c2c1OC(C)(C)C=C2	28.2µM	-	-	-	-	-
COc1cccc(CNC(=O)c2c(OC)cc(=O)n3c2CCN(C(=O)C2CC=CCC2)CC3)c1 (configuration not stated)	.	.	.	.	.	-
O=C(Nc1ccc(F)c(F)c1)c1ccccc1-c1ccccc1	?	-	7.08µM	.	-	-
CCc1ccc(NC(=O)CCn2nc(-c3ccccc3OC)c3c(C)cc(C)nc32)cc1	?	.	-	?	-	-
C[C@@H]1CN(Cc2ccc3c(c2)CN(Cc2cccn2-c2ccc(Cl)cn2)CCO3)C[C@H](C)O1	.	.	.	.	.	-
COc1ccc([C@@H]2[C@@H]3C(=O)N(C(C)(C)C)C(=O)[C@@H]3[C@]3(Cc4ccccc4)C(=O)N(c4cccc(C)c4)C(=O)N23)cc1	-	.	-	28.2µM	-	-
O=C(NCCc1ccc(Cl)cc1)C1(c2ccccc2)CC1	14µM	-	-	-	-	-
Cc1ccc(C)c(N2CCN(C(=O)C3CCCN(c4ncnc5c4nc4n5CCCCC4)C3)CC2)c1 (configuration not stated)	25µM	-	-	?	-	-
CC(C)(C)c1ccc(S(=O)(=O)Nc2ccc(C(O)(C(F)(F)F)C(F)(F)F)cc2)cc1	35µM	.	?	?	-	-
COc1ccccc1NC(=S)N(Cc1ccccn1)Cc1ccccc1Cl	-	-	-	-	-	-
O=C(c1cc2c(Cl)nc3ccccc3c2s1)N1CCCCC1	35µM	.	-	-	.	-
OC(C1=C/C(=C\c2ccncc2)c2ccccc21)c1ccncc1 (configuration not stated)	.	.	.	.	.	-
O=C(c1cccc(COc2cccc3ccccc23)c1)N1CCCC1	22µM	-	-	?	-	-
CC(=O)Nc1ccc(-c2ccnc3c2CC(C)(C(=O)Nc2ccc(Cl)c(C(F)(F)F)c2)O3)cc1 (configuration not stated)	35µM	.	-	?	-	-
Cc1ccc(S(=O)(=O)NC2c3cccc4cccc(c34)C2Sc2nc(C)cc(C)n2)cc1 (configuration not stated)	?	-	-	.	-	-
CCOC(=O)[C@]12CCC=C1N(CCC1=CCCCC1)C(=O)[C@H](CC(=O)NCc1ccccc1)C2	-	.	-	-	-	.
COc1ccc2ccn(S(=O)(=O)c3ccccc3)c2c1	20µM	-	-	-	-	-
COc1ccc(-c2onc(C)c2C)cc1S(=O)(=O)NCC(C)c1ccccc1 (configuration not stated)	35µM	.	-	?	.	-
COCC(=O)Nc1nc2ccccc2s1	-	-	-	-	-	-
COC(=O)[C@]12C[C@H](CC(=O)N3CCCC3)C(=O)N(CCc3ccc(OC)c(OC)c3)C1=C[C@H](COCc1ccccc1)O[C@@H]2C	.	.	.	-	.	.
CN(C)c1nc(C(=O)Nc2ccccc2)nc(N(C)C)n1	-	-	-	-	-	-
COc1ccc(CN2CCOc3ccc(C(O)c4cccnc4)cc3C2)c(OC)c1OC (configuration not stated)	.	.	.	.	.	-
O=C(O)CCCCCN1C(=O)C(O)=C(C(=O)/C=C/c2ccccc2)C1c1ccc2c(c1)OCO2 (configuration not stated)	-	-	-	35µM	-	-
CCCCN(CCCC)S(=O)(=O)c1ccc(C(=O)Nc2nnc(COC)o2)cc1	13µM	-	-	-	?	-
SMILES	TDP43 rescue	MBNL1 CUG block	Abeta rescue	FUS suppressor	aSyn yeast inh	GRP78 ERSR act
CSc1ccc(CCNC(=O)c2sc3ncccc3c2-n2cccc2)cc1	?	.	-	-	.	-
Cc1ccc(Cl)cc1N1CCN(Cc2nc3c(c(=O)[nH]c(=O)n3C)n2Cc2ccccc2F)CC1	11.2µM	-	-	-	-	-
Cc1ccc(NC(=S)NCCc2ccccc2)c(C)c1	-	.	-	.	-	-
O=C1Nc2ccc(I)cc2/C1=C/c1cc(Br)c(O)c(Br)c1	.	.	.	.	-	-
O=[N+]([O-])c1ccc(Cn2cc(-c3cccc(C(F)(F)F)c3)nn2)cc1	16µM	?	-	-	-	-
Cc1cnc(-n2ncc(C(=O)NCc3cccnc3)c2C)nc1-c1ccc(F)cc1	.	.	.	.	.	-
O=C(CCl)N=c1sccn1Cc1ccccc1Cl	22µM	.	-	-	-	-
Cc1cnc(C)c(-c2cc(F)cc3c2OC(CNC(=O)Cc2ccccc2C)C3)n1 (configuration not stated)	.	.	.	.	.	-
CCc1cc(SC#N)cc(C)c1NC(=O)CCl	?	-	-	-	-	-
CC(=O)c1ccc(-c2cc(F)cc3c2OC(CNC(=O)Cc2cn4ccsc4n2)C3)s1 (configuration not stated)	.	.	.	.	.	-
CN(c1ncnc2onc(-c3cccc(Cl)c3)c12)C1CCCCC1	22µM	.	-	-	.	-
COc1ccccc1OCc1ccc(C(=O)N2CCCCC2)o1	-	-	-	-	-	-
CNc1nc(Oc2ccc3sc(C)nc3c2)c2sccc2n1	20µM	.	-	-	-	-
COc1cc(OC)c(NC(=O)CCc2nc(-c3cccs3)no2)cc1Cl	20µM	-	-	-	-	-
O=S(=O)(Nc1cccc2ccccc12)c1ccc2ccccc2c1	.	.	.	.	20µM	-
CCOC(=O)C1CCCN(C(=O)c2cnn(-c3ncc4c(n3)-c3ccccc3CCC4)c2C2CC2)C1 (configuration not stated)	.	.	.	.	.	-
COc1ccccc1C(=O)Nc1cccc2cccnc12	3.2µM	-	-	-	-	-
Cc1ccc2c(n1)Oc1ccc(C(C)C(=O)OCC(=O)N(C)C)cc1C2 (configuration not stated)	.	.	.	.	.	-
CN(C(=O)Cn1ncc2c1-c1ccccc1OC2)c1ccc(Br)cc1	17.8µM	.	-	-	.	-
COc1ccc(CCn2c(C)cc(C(=O)CCl)c2C)cc1OC	15.8µM	-	-	-	-	-
COc1ccc(NC(=O)c2cc(C(C)=O)n3ccccc23)cc1Cl	-	.	-	-	.	-
Cc1ccc(NC(=O)c2cc(S(=O)(=O)N(C)C)ccc2N2CCCC2)cc1F	-	-	-	.	-	31.6µM
Cc1ccc(C2c3[nH]c4ccccc4c3C[C@H]3C(=O)N(c4ccccc4C(=O)N4CCC(C(=O)O)CC4)C(=O)N23)cc1 (some centres not stated)	-	-	-	?	-	-
